High-throughput results: PubChem BioAssay, several laboratories
Sampled rows, rich in hits. Any-hit rate of the full collection: about 0.72%.
PolyA inh – blocks polyadenylation in yeast reporter cells. activity score, % at 12 µM. hit rate 0.02% among 300,000. S. cerevisiae SKY197-pL101 polyadenylation reporter, beta-gal luminescence; efflux-impaired pdr1/pdr3 knockout yeast; score 100 = 6 SD above DMSO;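 active = lowest replicate activity score at least 50, where 100 means six control SD above control mean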;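 note: yeast exposed to compound for 9 h at 30 °C; higher score means more reporter readthrough which indicates perturbed polyadenylation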
PKA-R2B activ – activates the human PKA-R2B holoenzyme complex | P22694+P31323 | PKA-R2B holoenzyme dissociation, Cy5-IP20 fluorescence polarization; R2B truncated from residue 108, S112A mutant; 0% DMSO only, 100% 113 µM cGMP | activation, % at 11.4 µM | hit rate 0.079% among 340,000;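 active = activation above a cutoff set at the mean over all compounds plus 3 SD, cut at about 18% in these data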;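 note: higher means more holoenzyme dissociation and a rise in polarization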
Neddylation inh – blocks human cullin neddylation | P61081+Q13564 | TR-FRET cullin neddylation, biochemical | calls only at 25 µM | hit rate 0.58% among 360,000; in the data active = inhibition above about 36%
Target sequence (P61081 whole entry, looked up): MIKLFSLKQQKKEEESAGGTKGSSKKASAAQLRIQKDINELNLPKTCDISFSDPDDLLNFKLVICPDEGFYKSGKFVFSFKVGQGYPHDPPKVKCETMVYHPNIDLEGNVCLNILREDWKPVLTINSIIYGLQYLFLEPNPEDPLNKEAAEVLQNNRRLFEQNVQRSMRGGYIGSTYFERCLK
Target sequence (Q13564 whole entry, looked up): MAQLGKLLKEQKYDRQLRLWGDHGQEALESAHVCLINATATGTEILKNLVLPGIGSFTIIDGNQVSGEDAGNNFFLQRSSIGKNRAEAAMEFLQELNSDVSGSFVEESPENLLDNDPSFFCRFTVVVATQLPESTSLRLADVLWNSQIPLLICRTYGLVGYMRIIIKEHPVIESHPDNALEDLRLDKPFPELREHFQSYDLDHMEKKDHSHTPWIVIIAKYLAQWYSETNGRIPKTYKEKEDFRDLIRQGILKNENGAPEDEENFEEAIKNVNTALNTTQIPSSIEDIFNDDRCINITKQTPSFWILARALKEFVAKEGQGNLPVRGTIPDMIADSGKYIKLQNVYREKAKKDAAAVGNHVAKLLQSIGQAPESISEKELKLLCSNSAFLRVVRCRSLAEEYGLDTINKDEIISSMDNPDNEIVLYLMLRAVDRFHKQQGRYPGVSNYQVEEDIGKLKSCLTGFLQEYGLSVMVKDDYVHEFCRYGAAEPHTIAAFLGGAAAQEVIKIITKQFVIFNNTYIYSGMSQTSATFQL
PKA-R1A act – PKA-R1A complex activation; P00514+P68181; PKA-R1A dissociation, Cy5-IP20 fluorescence polarization; scaled: DMSO 0%, 113 µM cGMP 100%; activation, % at 11.4 µM; hit rate 0.083% among 340,000; AID 504707;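 active = percent activation above the mean of all tested compounds plus 3 SD, cut at about 19% in these data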;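 note: higher means more PKAc released from R1A so a rise in polarization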
Neddyl inh conf – cullin neddylation inhibition, confirmation | shares compounds with Neddylation inh | TR-FRET cullin neddylation biochemical assay | calls only at 25 µM | hit rate 13% among 1,800 | AID 652217; in the data active = inhibition above about 40%;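 note: neddylation substrate is the cullin 1 ring ligase complex with SKP2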
Calls only; i = inactive; nt = no result given; + = active, no number.

SMILES	PolyA inh	PKA-R2B activ	Neddylation inh	PKA-R1A act	Neddyl inh conf
CCSc1nnc(-c2ccc(S(=O)(=O)N3CCOCC3)cc2)n1C	i	i	+	i	i
C=C(Cl)COc1ccc2c(CC)cc(=O)oc2c1	nt	i	+	i	i
O=C(c1cnn2c(C(F)(F)F)cc(-c3ccc4c(c3)OCO4)nc12)N1CCCCC1	i	i	+	i	i
CC1(C)Cc2c(C#N)c(NCCO)nc(-c3ccco3)c2CO1	i	nt	+	nt	nt
CC1(c2ccccc2Cl)NC(=O)N(CC(=O)Nc2ccc(N3CCCCC3)cc2)C1=O (stereo not given)	i	i	i	i	nt
Cn1c(SCC(=O)N2CCCC2)nnc1-c1ccc(S(=O)(=O)N2CCCC2)cc1	i	i	i	i	nt
COc1cccc([C@@H]2CC=C(C(=O)O)[C@H](c3ccccc3)N2S(=O)(=O)c2ccc(C)cc2)c1	nt	i	i	i	nt
CCOC(=O)C1CCCN(C(=O)c2cc3cc(OC)c(OC)cc3[nH]2)C1 (stereo not given)	i	i	+	i	nt
Cc1ccc2c(c1)COc1c3ccc(C(=O)N[C@@H](C)CO)cc3nn1-2	i	i	+	i	nt
c1nc2sc3c(c2c2nnnn12)CCCC3	i	i	i	i	nt
CCOC(=O)CN(C(=O)COc1nc(-c2ccccc2)cc(C)c1C#N)c1ccccc1C	i	nt	nt	nt	nt
COc1ccc(-c2cc(C(F)(F)F)nc(-n3cncn3)n2)cc1	i	i	nt	i	nt
COc1ccc(OC)c(S(=O)(=O)N2CCC(NC(=O)c3ccccc3)CC2)c1	i	i	i	i	nt
COc1ccc(-c2cc(C(=O)NNC(=O)c3csc(N4CCOCC4)n3)c3ccccc3n2)cc1	i	i	+	i	i
O=C(O)c1cc(N=Cc2c(O)c3ccccc3oc2=O)ccc1O	i	i	+	i	nt
CC1(C(=O)NS(=O)(=O)C2CC2)CCN(C(=O)c2c(F)cccc2F)C1 (stereo not given)	nt	nt	i	nt	nt
COc1ccc(-c2cc(C(F)(F)F)nc(-n3ccnc3)n2)cc1	i	i	+	i	i
CCn1cc(C(=O)O)c(=O)c2cc(F)c(N3CCN(C(=S)NC(=O)c4ccc(Br)cc4)CC3)cc21	i	nt	i	nt	nt
CCNC(=O)C1(C)CCN(C(=O)c2ccc3snnc3c2)C1 (stereo not given)	nt	nt	i	nt	nt
CC(=O)c1cccc(CN2CCCCC2C(=O)Nc2ccc(Oc3ccccc3)nc2)c1 (stereo not given)	i	i	i	i	nt
CCOC(=O)/C=c1\s/c(=C\c2ccc(C(=O)OC)cc2)c(=O)n1CC(=O)Nc1ccccc1	i	i	+	i	i
Cc1c(N=C2N=C(NC(=O)Nc3ccc(Cl)cc3)c3ccccc32)c(=O)n(-c2ccccc2)n1C	i	i	i	i	nt
CC(C)NCC(O)COCc1ccc(Cl)cc1 (stereo not given)	i	i	i	i	nt
Cc1cc(C)cc(N=Cc2c(O)c3ccccc3oc2=O)c1	i	i	nt	i	nt
COc1ccc2oc(C(=O)CCC(=O)O)c(N)c2c1	i	i	+	i	i
SMILES	PolyA inh	PKA-R2B activ	Neddylation inh	PKA-R1A act	Neddyl inh conf
CC(OC(=O)c1snc(C(=O)NC2CCCCC2)c1N)C(=O)NC(C)(C)C (stereo not given)	i	i	+	i	+
O=C(CCN1C(=O)S/C(=C/c2ccc(F)cc2)C1=O)Nc1ccc(O)c(C(=O)O)c1	i	i	+	i	i
Cc1nc2ccc(C(=O)NCCCN3CCCC3=O)cn2c1N(C)C(=O)CCc1ccccc1	nt	nt	i	nt	nt
O=C(NNC(=O)c1csc(-c2cnccc2C(F)(F)F)n1)c1ccc(C(F)(F)F)cc1	i	nt	+	nt	i
S=c1[nH]nc(-c2cc(-c3ccccc3)n[nH]2)n1/N=C/c1ccc(Cl)c(Cl)c1	i	i	+	i	i
CCOC(=O)C1CCN(c2ncnc3c2[nH]c2cccc(OC)c23)CC1	i	i	nt	i	nt
Cc1cccc(-n2ncc3c(NCCCO)ncnc32)c1	i	i	+	i	i
COc1ccc(CCNC(=O)CC2Nc3cc(C)c(C)cc3NC2=O)cc1OC (stereo not given)	i	i	+	i	i
COCCCn1c(=O)c2sccc2n2c(CCCC(=O)NCc3ccc(F)cc3)nnc12	i	i	+	i	i
O=C(NCCCCCCNC(=O)c1ccccc1O)c1ccccc1O	i	i	i	i	nt
COc1ccccc1NS(=O)(=O)c1cccc(C(=O)N/N=C/c2ccc(N3CCOCC3)cc2)c1	i	i	+	i	i
CC1CCN(C(=O)Nc2ccc3nsnc3c2)CC1	i	i	+	i	+
O=C(N/C(=C\c1ccc(Cl)cc1)C(=O)N1CCOCC1)c1ccc([N+](=O)[O-])cc1	i	i	i	i	nt
C=CCn1c(=N)c(S(=O)(=O)c2ccc(C)c(C)c2)cc2c(=O)n3ccccc3nc21	i	i	+	i	i
Cc1c(NC(=O)c2nn(C(C)C)c(=O)c3ccccc23)c(=O)n(-c2ccccc2)n1C	nt	i	i	i	nt
Brc1ccc(-c2nnc(-c3ccco3)o2)cc1	i	i	i	i	nt
Cc1ccc2c(c1)COc1c3ccc(C(=O)NCCO)cc3nn1-2	i	i	+	i	+
CC1CCC(NC(=O)COC(=O)C2=NN(c3ccccc3)C(=O)CC2)CC1 (stereo not given)	nt	i	i	i	nt
Cc1cc(=O)oc2cc(OCC(=O)N3CCCC3)c(Cl)cc12	nt	i	+	i	nt
CC(O)(P(=O)(O)O)P(=O)(O)O	nt	i	i	i	nt
C/C(=N\NC(=O)c1ccc(N2CCCC2=O)cc1)c1ccc(O)cc1O	i	i	+	i	i
C=CCn1c(SCC(=O)Nc2sccc2C(N)=O)nc2ccc(Cl)cc2c1=O	i	i	i	i	nt
COc1ccc(-c2cc(C(=O)NNC(=O)c3csc(N4CCOCC4)n3)c3ccccc3n2)cc1OC	i	i	i	i	nt
CN(C)S(=O)(=O)c1ccc(N2CCCC2)c(C(=O)NNC(=O)c2ccccc2)c1	nt	i	i	i	nt
CCOc1ccc(S(=O)(=O)Nc2ccc(C(=O)NCC(c3ccccc3)N(C)C)cc2)cc1 (stereo not given)	i	i	i	i	nt
SMILES	PolyA inh	PKA-R2B activ	Neddylation inh	PKA-R1A act	Neddyl inh conf
COc1ccc(CCNC(=O)c2cc3c(=O)n4cccc(C)c4nc3n(CC3CCCO3)c2=N)cc1 (stereo not given)	i	i	+	i	i
COc1cccc(C(=O)Oc2ccc3ccc(=O)oc3c2)c1	i	i	nt	i	nt
O=C(CNC(=O)c1ccc(OC(F)F)cc1)Nc1cccc(S(=O)(=O)N2CCCC2)c1	i	i	i	i	nt
Cc1cc(C)nc(NC(=NCCc2c[nH]c3ccccc23)NC(=O)C(C)(C)C)n1	i	i	i	i	nt
COc1ccc(C(C(=O)NCC2CCCO2)N(C(=O)CNC(=O)c2cccs2)c2ccc(C)cc2)cc1OC (stereo not given)	i	i	i	i	nt
O=C(O)c1ccc2c(=O)n3c(nc2c1)/C(=C/c1cccc(Cl)c1Cl)CC3	i	i	+	i	nt
CN(C)c1cccc(C(=O)NCc2ccccc2)c1	i	i	+	i	i
O=C(Cc1cccs1)NCCS(=O)(=O)N1CCN(c2cccc(Cl)c2)CC1	i	i	i	i	nt
O=C(C[C@@H]1C/C=C\C[C@@H](NC(=O)OCC2c3ccccc3-c3ccccc32)C(=O)OCCNC1=O)N[C@@H](CO)Cc1ccccc1	nt	i	i	i	nt
O=C(Cn1nc(-c2ccco2)ccc1=O)Nc1cc(C(F)(F)F)ccc1Cl	i	i	nt	i	nt
COCc1cc(C)nc2sc(C(=O)N3CCN(c4ccccc4)CC3)c(N)c12	i	i	+	i	i
CCN(C(=O)COC(=O)CCNS(=O)(=O)c1ccccc1F)c1c(N)n(Cc2ccccc2)c(=O)[nH]c1=O	nt	i	i	i	nt
